According to PubChem BioAssay AID687001 (Broad Institute, 2013):
Measured potencies and affinities stand elsewhere.

target: Protein S100-A4 (Homo sapiens) (UniProt P26447); test: S100A4-myosin IIA binding inhibitor potency, dose response, biochemical, fluorescence polarization, cherry-picked hits (AID 687001); settings: FP, S100A4/TAMRA-myosin IIA peptide binding; series mostly up to 11 µM; activity change, negative = inhibition: at the top concentration;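 also: 0% = DMSO neutral control wells and -100% = TFP positive control wells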
Sequence (P26447 whole entry, looked up): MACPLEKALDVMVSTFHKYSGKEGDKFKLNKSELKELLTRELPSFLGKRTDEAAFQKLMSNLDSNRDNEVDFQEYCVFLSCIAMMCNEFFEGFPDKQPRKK

Activity change, negative = inhibition, inactive:
Cc1onc(-c2ccccc2Cl)c1C(=O)N1CCCC1 2.91%
CCCC(=O)Nc1ccc2c(c1)OC[C@@H](C)N(C(=O)c1cnccn1)C[C@@H](C)[C@H](OC)CN(C)C2=O 4.36%
COC(=O)Cc1c(C)nc(SCc2ccccc2)[nH]c1=O -0.468%
Cc1nn(-c2ccc(N3CCOCC3)nn2)c(C)c1CCC(=O)N1CCN(C)CC1 -0.085%
O=C1CCc2cc(S(=O)(=O)N3CCCCC3)cc3c2N1CCC3 28.8%
CC(=O)N1CCCCN2[C@@H](CO)[C@H](c3ccc(-c4cccc(C(=O)N(C)C)c4)cc3)[C@@H]2C1 20.4%
C[C@@H]1CN([C@@H](C)CO)C(=O)c2cc(C#C[C@@H](C)O)cnc2O[C@H]1CN(C)C(=O)Cc1ccncc1 21%
CCCCOc1ccc(S(=O)(=O)N2CCN(c3ccc(N4CCN(CC)CC4)nn3)CC2)cc1 1.2%
CCN(CC)C(=O)Oc1ccc2c(c1)O/C(=C\c1ccco1)C2=O 46.4%
CC(=O)Nc1ccc(C=NNc2nnc(NN=Cc3ccc(NC(C)=O)cc3)c3ccccc23)cc1 -2.18%
CCOc1cc(S(=O)(=O)N2CCC(c3nc4ccccc4s3)CC2)c(OCC)cc1S(=O)(=O)N1CCCCC1 -0.735%
CCCC(=O)Nc1ccc(C=C(C(C)=O)C(C)=O)cc1 8.38%
CN(C)C(=O)C[C@@H]1C=C[C@H](NC(=O)Nc2cccc(F)c2)[C@@H](CO)O1 -2.87%
CCc1ccc(C(=O)COC(=O)c2ccco2)cc1 -1.4%
COc1cc(/C=C2\SC(=S)N(NC(=O)c3ccccc3OC)C2=O)ccc1O 36%
CC(=O)N1[C@H](C(=O)N[C@H](C)c2ccccc2)[C@@H](CO)[C@@H]2Cn3c(cccc3=O)[C@@H]21 -1.68%
Cc1cccc(C)c1NC(=O)C1(C)CCC(=O)N1CCOc1ccccc1 (centres undefined) -1.45%
CCCc1cn(CC[C@@H]2CC[C@H](NC(=O)C3CCCC3)[C@H](CO)O2)nn1 -4.03%
CCNC(=O)[C@H]1[C@H](CO)[C@H]2Cn3c(ccc(-c4ccc(F)cc4)c3=O)[C@@H]1N2C 0.752%
Cc1cc(/C(N)=N/OC(=O)Nc2ccccc2)no1 0.941%
COc1ccc(S(=O)(=O)N2CCCCC2)cc1NC(=O)CCOc1cc(C)ccc1C -3.14%
CCN1CCN(CCNC(=O)c2cc(Cl)c(NC(=O)C3=C(C)OCCS3)cc2OC)CC1 17.9%
Cc1cc(OCC(=O)NCCc2c[nH]c3ccccc23)c2c(C)cc(=O)oc2c1 -1.62%
COc1ccc(C2SCCN2S(=O)(=O)c2ccc(F)cc2)cc1OC (centres undefined) -4.85%
O=C(C[C@H]1C[C@@H]2c3cc(NC(=O)C4CCOCC4)ccc3O[C@@H]2[C@H](CO)O1)NCCN1CCCCC1 -1.82%
Cc1ccc(S(=O)(=O)NCC[C@@H]2CC[C@@H](NC(=O)C3CCOCC3)[C@H](CO)O2)cc1 -1.78%
Cn1c(=O)[nH]c2c(nc(-c3ccc(Cl)cc3)n2C)c1=O -3.52%
C[C@@H]1CN([C@@H](C)CO)C(=O)c2cc(NC(=O)C3CC3)ccc2O[C@@H]1CN(C)Cc1ccc(Cl)c(Cl)c1 -3.49%
COc1ccc(-c2coc(CCC(=O)N3CCN(c4cc(C)ccc4C)CC3)n2)cc1 10.4%
CC(OCCN(C)C)C(=O)C12CC3CC(CC(C3)C1)C2 (centres undefined) -2.31%
Cc1cc(-c2nc(C)c(-c3nnc(SCC(=O)Nc4ccc(Cl)cc4)n3C)s2)no1 0.268%
O=C(Cc1ccc(Br)cc1)N/N=C/c1cccnc1 -3.2%
O=C(Cc1ccccn1)N[C@@H]1CC[C@@H](CCNS(=O)(=O)c2cccc(F)c2)O[C@H]1CO 9.21%
COc1ccc(Cl)cc1NC(=O)CN(C)C(=O)CCCc1c[nH]c2ccccc12 -4.55%
CN(C(=O)c1ccc(Br)o1)C1CCCCC1 1.27%
CCc1ccc(NC(=O)C(C)OC(=O)c2ccc(NS(=O)(=O)c3ccc(C)c([N+](=O)[O-])c3)cc2)cc1 (centres undefined) 15.1%
O=C(CNC(=O)c1ccc(Cl)cc1Cl)OCc1cn2cc(Br)ccc2n1 -14.6%
Cc1nn(C)cc1S(=O)(=O)Nc1ccc(C(F)(F)F)cc1 -0.107%
O=C1CNC[C@H]2[C@@H](c3ccc(C#CC4CCCC4)cc3)[C@@H](CO)N12 23.8%
